Screens (PubChem BioAssay)
IMPase Li cell: membrane-permeable IMPase blocker, potentiated with lithium. actives 0.35% (n = 210,000). Potency, µM (highest dose often 59.4 µM), most hits filed as inhibitors. CHO-M1 cells, IP1 TR-FRET (IP-One), carbachol + lithium. AID 1457; active = well fitted inhibition curve with a large enough effect; inconclusive = small, poorly fitted or top-dose-only effect; inactive = no such curve, though single readings can be large or run the other way;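 also: IP1 builds up when IMPase is blocked and the TR-FRET signal falls; nearly all actives have a fitted effect of over 50% in size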
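Steps: plate 2000 CHO-M1 cells per well and culture 16–30 h; add compound and lithium; incubate 30 min, 37C; add d2-IP1 tracer and Eu cryptate anti-IP1 antibody in lysis buffer; read after 10 min at room temperature.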
HPGD block: inhibitors of human 15-hydroxyprostaglandin dehydrogenase (HPGD) | purified HPGD, NADH fluorescence kinetic, PGE2 substrate | actives 4.3% (n = 150,000) | Potency, µM, hits mostly inhibitors | P15428
Target sequence (P15428 whole entry, looked up): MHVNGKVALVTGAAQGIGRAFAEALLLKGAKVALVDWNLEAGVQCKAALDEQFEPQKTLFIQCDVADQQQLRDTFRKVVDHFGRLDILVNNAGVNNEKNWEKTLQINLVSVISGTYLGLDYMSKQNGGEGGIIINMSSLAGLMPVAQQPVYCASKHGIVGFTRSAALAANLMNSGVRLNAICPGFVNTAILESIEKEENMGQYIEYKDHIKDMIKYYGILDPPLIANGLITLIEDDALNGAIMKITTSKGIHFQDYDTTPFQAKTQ
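NADH formation kinetics: reaction with 30 uM PGE2 and 1 mM NAD+ (final), 20 nM enzyme, Tris-HCl pH 8 with Tween 20, after 15 min compound preincubation at room temperature. Fluorescence change, last versus first of five reads.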
IMPase inh: cell-permeable inhibitors of inositol monophosphatase (IMPase); P97697; CHO-M1 cells, IP1 accumulation, HTRF TR-FRET ratio; inhibition (IP1 accumulation), % at 46.1 µM; 120,000 tested, under 10 active; active = well fitted curve in the direction sought with a large enough effect in the signal ratio, not every such curve was filed as active; inconclusive = small, poorly fitted or top-dose-only effect, or a change in a side signal; inactive = no such curve, though single readings can be large or run the other way; the % refers to the signal ratio;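 also: cells stimulated with carbachol in lithium chloride buffer; higher means more IMPase inhibition seen as more IP1 and lower FRET ratio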
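Cellular IMPase inhibition is scored as a rise in cytosolic IP1, detected by competitive TR-FRET between d2-labelled IP1 and a europium anti-IP1 antibody. M1-expressing CHO cells were stimulated with carbachol for 30 min at 37C, with lithium (50 mM LiCl) present in the buffer.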
PNC inhibitor: blocks assembly of the perinucleolar compartment. PC3M PTB-GFP, PNC prevalence imaging, 16 h; hits give low values. activity change (PNC), negative = inhibition, % at 10 µM. actives 3.1% (n = 140,000);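 active = readout at or below -70, meaning at least 70% loss of cells showing the perinucleolar compartment, a nuclear body marking cancer cells; inconclusive = readout between -30 and a set limit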
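Read-out is percentage of cells bearing a perinucleolar compartment, from automated 20x imaging of fixed, Hoechst-stained PC3M PTB-GFP cells. Cells were seeded 4 h, then exposed 16 h to compound (23 nl of library stock) in duplicate plates.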
ALDH1A1 inh: ALDH1A1 (human) enzyme inhibition; actives 7.3% (n = 220,000); AID 1030; P00352; Potency, µM (highest dose often 75.3 µM), hits mostly inhibitors; Purified ALDH1A1, NADH fluorescence, propionaldehyde substrate
Target sequence (P00352 whole entry, looked up): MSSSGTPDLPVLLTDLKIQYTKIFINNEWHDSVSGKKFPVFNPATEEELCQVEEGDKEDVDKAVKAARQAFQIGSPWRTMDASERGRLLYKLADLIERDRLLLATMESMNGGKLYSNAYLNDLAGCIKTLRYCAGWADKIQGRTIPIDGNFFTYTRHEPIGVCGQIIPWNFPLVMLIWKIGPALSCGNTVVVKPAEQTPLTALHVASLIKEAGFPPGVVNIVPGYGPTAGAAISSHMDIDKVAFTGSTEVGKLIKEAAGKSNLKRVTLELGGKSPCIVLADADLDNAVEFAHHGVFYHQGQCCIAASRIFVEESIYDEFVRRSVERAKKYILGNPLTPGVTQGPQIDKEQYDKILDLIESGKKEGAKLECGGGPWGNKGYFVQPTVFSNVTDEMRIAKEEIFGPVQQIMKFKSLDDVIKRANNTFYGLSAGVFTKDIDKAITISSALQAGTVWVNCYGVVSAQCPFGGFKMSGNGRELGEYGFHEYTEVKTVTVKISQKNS
Of the large screens only hits and unclear results are named; the others gave an inactive call; ! = not confirmed by another sample. Most compounds without a hit are left out; they make up all but 11% or so of the library. Unless noted, calls follow the shape of the dose curve; as a rule, active = well fitted inhibition curve with a large enough effect (not every such curve was filed as active); inconclusive = small, poorly fitted or top-dose-only effect, or another doubt; inactive = no such curve, though single readings can be large or run the other way.

O=C(OCC(=O)N1CCN(C(=O)c2ccco2)CC1)c1ccccc1C(=O)c1ccccc1	none
CCNc1ncc2nc(-c3cc(F)cc(F)c3)c(=O)n(C3CC3)c2n1	ALDH1A1 inh inconclusive (no result: HPGD block, IMPase inh, PNC inhibitor)
CC1(C)CC(=O)C(C(C2=C(O)CC(C)(C)CC2=O)c2ccco2)C(=O)C1 (stereo not given)	HPGD block 10µM, ALDH1A1 inh inconclusive
COc1ccc(-n2c(SC3CCOC3=O)nc3ccccc32)cc1 (stereo not given)	none
S=c1[nH]nc(-c2ccco2)n1/N=C/c1ccc(Cl)cc1	HPGD block 3.5µM, PNC inhibitor inconclusive, ALDH1A1 inh 22µM
CCC(CC)c1nnc(NC(=O)c2ccc(N3CCCCC3)c([N+](=O)[O-])c2)s1	PNC inhibitor inconclusive, ALDH1A1 inh 0.79µM (no result: IMPase inh)
CCC(=O)c1ccc(N2CCC(C)CC2)c(F)c1	none (no result: HPGD block, IMPase inh, PNC inhibitor)
O=C(NC1CCCCC1)C(c1cccs1)N(C(=O)c1ccco1)c1ccc2c(c1)OCCO2 (stereo not given)	PNC inhibitor -100.0, ALDH1A1 inh inconclusive
CC1=c2c(oc3cc(O)c(Nc4c(C)cc(O)cc4O)c(C)c23)=CC(=O)C1=Nc1c(C)cc(O)cc1O	none (no result: IMPase inh, PNC inhibitor)
O=C(CSc1nc2[nH]ncc2c(=O)n1-c1ccccc1)c1ccc2c(c1)OCCO2	ALDH1A1 inh 0.32µM
O=C1Nc2cc(C(=O)N3CCc4ccccc4C3)ccc2S/C1=C\c1ccccc1	HPGD block 15.8µM, ALDH1A1 inh inconclusive (no result: IMPase inh)
COC(=O)[C@H](Cc1ccccc1)NC(=O)O[C@@H]1Cc2cc(OC)ccc2O[C@H]1c1cccc(OC)c1	none (no result: IMPase inh, PNC inhibitor)
CNC(=O)c1sc(-c2ccccc2)nc1C	HPGD block inconclusive, PNC inhibitor -83, ALDH1A1 inh inconclusive
CC1(C)Cc2c(c(N3CCOCC3)nc3snc(Br)c23)CO1	PNC inhibitor -84, ALDH1A1 inh inconclusive
COc1ccc(CNC(=O)CN(Cc2ccccc2)C(=O)c2csnn2)cc1	PNC inhibitor inconclusive, ALDH1A1 inh inconclusive
N#Cc1cn(-c2ccccc2)nc1-c1ccc2c(c1)OCCO2	IMPase Li cell inconclusive, PNC inhibitor -100.0
COCC(=O)Nc1ccc(-c2cn3cccnc3n2)cc1	IMPase Li cell 11.2µM, HPGD block inconclusive, ALDH1A1 inh inconclusive
COc1ccc(NC(=S)N(Cc2ccc(N(C)C)cc2)Cc2ccco2)cc1	ALDH1A1 inh 11µM (no result: IMPase inh)
Cc1cc(C(=O)COc2ccc([N+](=O)[O-])cc2)c(C)n1C1CC1	ALDH1A1 inh 11.2µM (no result: IMPase Li cell, HPGD block, IMPase inh, PNC inhibitor)
Cc1ccc(/C=C2\C(=O)ON=C2c2ccccc2)o1	ALDH1A1 inh inconclusive (no result: HPGD block, IMPase inh, PNC inhibitor)
COc1ccc(CN(C(=O)CNC(=O)c2ccco2)C(C(=O)NC2CCCC2)c2ccco2)cc1 (stereo not given)	PNC inhibitor inconclusive, ALDH1A1 inh 0.398µM
COc1cc(O)oc1C=Nc1ccc(Cl)cc1Cl	HPGD block inconclusive, ALDH1A1 inh 14µM
O=C(CCc1nc(-c2ccccc2F)no1)Nc1cccc(C(F)(F)F)c1	none (no result: IMPase Li cell, HPGD block, PNC inhibitor, ALDH1A1 inh)
O=C(C1=C(O)C(=O)N(c2ncccn2)C1c1ccc(Cl)cc1)c1ccco1 (stereo not given)	IMPase Li cell 13µM, IMPase inh inconclusive, ALDH1A1 inh inconclusive
COc1ccc(CC(=O)Nc2ccc(-c3noc(-c4ccccc4OC)n3)cc2)cc1	IMPase Li cell 11µM, PNC inhibitor inconclusive, ALDH1A1 inh inconclusive
O[C@@H](CNC[C@H](O)c1ccccc1)c1ccccc1	PNC inhibitor -100
Cc1ccc(S(=O)(=O)N2c3ccccc3NC(=O)C2CC(=O)Nc2ccccc2)cc1 (stereo not given)	ALDH1A1 inh 20µM
N[C@@H](Cc1c[nH]c2ccc(O)cc12)C(=O)O	ALDH1A1 inh 28µM! (no result: PNC inhibitor)
N[C@](CC1c2ccccc2Oc2ccccc21)(C(=O)O)[C@H]1C[C@@H]1C(=O)O	none (no result: HPGD block, IMPase inh, PNC inhibitor)
Cc1ccc(S(=O)(=O)NCCOc2nc(N(C)C)nc(N(C)C)n2)cc1	none (no result: IMPase Li cell, HPGD block, IMPase inh, PNC inhibitor)
CC[C@H]1C(c2cccc(C)c2)=NN(c2ccccc2)[C@@H]1CO	HPGD block inconclusive, ALDH1A1 inh inconclusive (no result: IMPase inh, PNC inhibitor)
Cc1cc(C)n(CCOc2ccc(Cl)cc2Cl)n1	HPGD block 32µM, PNC inhibitor inconclusive
CCn1c(SCC(=O)Nc2cc(C)on2)nnc1-c1ccco1	ALDH1A1 inh inconclusive
CCSCCc1nnc(NC(=O)Nc2cccc(C(F)(F)F)c2)s1	none
Cc1ccsc1/C=C(\C#N)C(=O)NC1CCS(=O)(=O)C1 (stereo not given)	none (no result: HPGD block, IMPase inh, PNC inhibitor)
CNC(=O)NC(=O)COC(=O)c1n[nH]c2ccccc12	none (no result: IMPase Li cell, HPGD block, IMPase inh, PNC inhibitor)
O=C(CNC(=O)C1COc2ccccc2O1)N/N=C\c1ccc(Cl)cc1 (stereo not given)	none (no result: IMPase Li cell, HPGD block, IMPase inh, PNC inhibitor)
CC1=CC(=O)C2=C(C)C[C@H](OC(=O)Cc3ccccc3)C3[C@H](OC(=O)[C@H]3C)C12 (stereo not given in full)	ALDH1A1 inh inconclusive (no result: IMPase inh, PNC inhibitor)
Cc1nc2nc(-c3ccccc3)[nH]n2c(=O)c1C	PNC inhibitor inconclusive
CN1CCN(C2CC(=O)N(c3ccc4c(c3)OCCO4)C2=O)CC1 (stereo not given)	ALDH1A1 inh inconclusive
Cc1cc([N+](=O)[O-])ccc1NC(=O)C(C)N1CCN(c2ccccn2)CC1 (stereo not given)	none (no result: HPGD block, IMPase inh, PNC inhibitor)
O=C(c1cccs1)N1CCN(Cc2ccccc2[N+](=O)[O-])CC1	ALDH1A1 inh 25µM (no result: IMPase inh)
O=C(Nc1ccc2c(c1)OCO2)c1ccc(Cl)s1	HPGD block 16µM, ALDH1A1 inh inconclusive
O=C(NCC(=O)N(Cc1ccccc1)C(C(=O)NC1CCCC1)c1ccco1)c1ccco1 (stereo not given)	PNC inhibitor inconclusive, ALDH1A1 inh inconclusive
Cc1c2c(nc3ccccc13)CC(C)(C)CC2=O	ALDH1A1 inh 14µM (no result: HPGD block, IMPase inh, PNC inhibitor)
CC(C)NC(=S)N1CCN(C/C=C/c2ccccc2)CC1	none (no result: HPGD block, IMPase inh, PNC inhibitor)
O=C(CSc1nc2ccc(NC(=O)CSc3nnnn3Cc3ccccc3)cc2s1)Nc1ccccc1	HPGD block inconclusive, ALDH1A1 inh 13µM
O=C1CCCN1c1ccc(S(=O)(=O)Oc2ccc(Cl)cc2)cc1[N+](=O)[O-]	HPGD block 7.94µM
O=C1CCC2S/C(=C/Nc3ccc(C(F)(F)F)cc3)C(=O)N12 (stereo not given)	ALDH1A1 inh 13µM (no result: HPGD block, IMPase inh, PNC inhibitor)
CCCCCCCNC(=O)c1ccc(N2CCC3(CC2)OCCO3)c([N+](=O)[O-])c1	PNC inhibitor -119, ALDH1A1 inh 25µM
CCOc1cccc(C2C(C(=O)c3ccco3)=C(O)C(=O)N2Cc2ccncc2)c1 (stereo not given)	none
Cc1ccc(O)c(C2=NOC(O)(C(F)(F)F)C2)c1 (stereo not given)	HPGD block 14.1µM
CN(c1nc2nonc2nc1NC1CC1)C1CCOC1 (stereo not given)	ALDH1A1 inh inconclusive (no result: HPGD block, IMPase inh, PNC inhibitor)
Cc1nc2sc3c(c2c(=O)n1NC(=O)CCBr)CCCC3	ALDH1A1 inh 14µM (no result: HPGD block, IMPase inh, PNC inhibitor)
